Test results: the supplement of paper PMC10849652
About 7,900 targets were measured; listed, in parts, are those with a hit and a random draw of the rest. About 0.6% of all pairs of compound and target were hits.

Assays:
Test in all cases: log2 fold change, soluble protein after heating vs DMSO (PISA); higher = thermal stabilisation; K562 cells, 10 uM, 30 min; active = over 0.2 and 3.5 SD of the protein, either way, in both replicates (recomputed)
[1] = compound: CC[C@@H]1C(=O)N(C)c2cnc(Nc3ccc(C(=O)NC4CCN(C)CC4)cc3OC)nc2N1C1CCCC1
Procedure, shortened: (§1)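 K562 cells at 2×10^6 cells/mL were treated for 30 min with 10 μM compound, and aliquots were heated for 3 min over 48°C-58°C before pooling. Extraction used PBS with 0.5% NP-40 at 4°C, and soluble protein was the supernatant after 21,000xg for 90 min, measured by TMTpro 16plex LC-MS/MS with channel sums equalised. Thermal stability values, relative to control samples and from duplicates, are log2 fold changes.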

volasertib = compound: CC[C@@H]1C(=O)N(C)c2cnc(Nc3ccc(C(=O)N[C@H]4CC[C@H](N5CCN(CC6CC6)CC5)CC4)cc3OC)nc2N1C(C)C [volasertib]
Procedure, shortened: as §1

[2] = compound: CC[C@H](C)N1C=C(C2=C(C=C(C=C21)C3=CN=C(C=C3)N4CCNCC4)C(=O)NCC5=C(C=C(NC5=O)C)C)C
Procedure, shortened: as §1

epoxomicin = compound: CC[C@H](C)[C@@H](C(=O)N[C@@H]([C@@H](C)O)C(=O)N[C@@H](CC(C)C)C(=O)[C@]1(CO1)C)NC(=O)[C@H]([C@@H](C)CC)N(C)C(=O)C [epoxomicin]
Procedure, shortened: as §1

[3] = compound: CCn1c(C(=O)N(C2CC2)C2CC2)cc2c3c(ncn3C)c(Nc3cc(C)n(C)n3)nc21
Procedure, shortened: as §1

[4] = compound: CCn1cc(-c2ccnc3[nH]c(-c4cccc(CN(C)C)c4)cc23)c(-c2ccc(NC(=O)N(C)C)cc2)n1
Procedure, shortened: as §1

[5] = compound: CN(C)CC(=O)Nc1ccc2[nH]c(=O)c3ccccc3c2c1
Procedure, shortened: as §1

rosiglitazone = compound: CN(CCOC1=CC=C(C=C1)C[C@H]2C(=O)NC(=O)S2)C3=CC=CC=N3 (racemic) [rosiglitazone]
Procedure, shortened: as §1

[6] = compound: CN1C2=C(C3=C1C(=O)N(N=C3)CC4=CC(=CC=C4)N)SC(=C2)S(=O)C
Procedure, shortened: as §1

[7] = compound: CN1CCC(CNc2ccc3ncc(-c4cccc(OC(F)(F)F)c4)n3n2)CC1
Procedure, shortened: as §1

saracatinib = compound: CN1CCN(CCOc2cc(OC3CCOCC3)c3c(Nc4c(Cl)ccc5c4OCO5)ncnc3c2)CC1 [saracatinib]
Procedure, shortened: as §1

sotrastaurin = compound: CN1CCN(c2nc(C3=C(c4c[nH]c5ccccc45)C(=O)NC3=O)c3ccccc3n2)CC1 [sotrastaurin]
Procedure, shortened: as §1

alvocidib = compound: CN1CC[C@H](c2c(O)cc(O)c3c(=O)cc(-c4ccccc4Cl)oc23)[C@H](O)C1 [alvocidib]
Procedure, shortened: as §1

Tubastatin A = compound: CN1CCc2c(c3ccccc3n2Cc2ccc(C(=O)NO)cc2)C1 [Tubastatin A]
Procedure, shortened: as §1

[8] = compound: CNC(=O)C1=CC=CC=C1NC2=NC(=NC=C2Cl)NC3=C(C=C(C=C3)N4CCOCC4)OC
Procedure, shortened: as §1

defactinib = compound: CNC(=O)c1ccc(Nc2ncc(C(F)(F)F)c(NCc3nccnc3N(C)S(C)(=O)=O)n2)cc1 [defactinib]
Procedure, shortened: as §1

rucaparib = compound: CNCc1ccc(-c2[nH]c3cc(F)cc4c3c2CCNC4=O)cc1 [rucaparib]
Procedure, shortened: as §1

[9] = compound: CNc1nc(-c2ccc3c(N)n[nH]c3c2)cc(N2C[C@@H](C(=O)NC3CCCCC3)CC[C@H]2C)n1
Procedure, shortened: as §1

encorafenib = compound: COC(=O)N[C@@H](C)CNc1nccc(-c2cn(C(C)C)nc2-c2cc(Cl)cc(NS(C)(=O)=O)c2F)n1 [encorafenib]
Procedure, shortened: as §1

[10] = compound: COC(=O)[C@H](CCSC)NC(=O)C1=C(C=C(C=C1)NC[C@H](CS)N)C2=CC=CC=C2
Procedure, shortened: as §1

Measured: log2 fold change

CTNNB1 (UniProt P35222)
UniProt P35222, sequence (P35222 whole entry, looked up): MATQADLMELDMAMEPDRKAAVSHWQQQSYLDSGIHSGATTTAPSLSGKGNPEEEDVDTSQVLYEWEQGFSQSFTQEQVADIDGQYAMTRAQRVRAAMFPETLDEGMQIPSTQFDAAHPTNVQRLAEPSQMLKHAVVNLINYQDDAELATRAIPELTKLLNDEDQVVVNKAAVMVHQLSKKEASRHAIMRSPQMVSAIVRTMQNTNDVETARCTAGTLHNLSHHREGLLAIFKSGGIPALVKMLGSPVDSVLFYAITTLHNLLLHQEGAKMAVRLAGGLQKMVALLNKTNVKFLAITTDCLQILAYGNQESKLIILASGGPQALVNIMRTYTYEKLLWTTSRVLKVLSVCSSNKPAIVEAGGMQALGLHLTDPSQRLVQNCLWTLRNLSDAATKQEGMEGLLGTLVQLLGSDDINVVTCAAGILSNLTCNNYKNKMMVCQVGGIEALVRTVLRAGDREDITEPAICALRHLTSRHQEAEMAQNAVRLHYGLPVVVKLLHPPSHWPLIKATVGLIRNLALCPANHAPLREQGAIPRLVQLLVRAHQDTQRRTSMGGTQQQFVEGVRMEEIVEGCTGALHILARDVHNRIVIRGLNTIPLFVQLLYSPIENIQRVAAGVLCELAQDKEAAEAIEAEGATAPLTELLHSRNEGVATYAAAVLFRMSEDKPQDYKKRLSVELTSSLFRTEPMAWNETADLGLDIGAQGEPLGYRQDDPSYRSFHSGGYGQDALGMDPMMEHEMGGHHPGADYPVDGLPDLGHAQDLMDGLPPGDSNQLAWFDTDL
active: epoxomicin 0.887 | sotrastaurin 1.08
inactive: [1] 0.2 | volasertib -0.162 | [2] -0.116 | [3] -0.027 | [4] -0.304 | [5] -0.151 | rosiglitazone 0.124 | [6] -0.185 | [7] 0.379 | saracatinib 0.032 | alvocidib 0.037 | Tubastatin A 0.148 | [8] -0.065 | defactinib 0.074 | rucaparib -0.145 | [9] -0.025 | encorafenib 0.079 | [10] -0.015

FADS1, A0A0A0MR51
inactive: [1] 0.022 | volasertib -0.148 | [2] 0.036 | epoxomicin 0.024 | [3] 0.002 | [4] -0.002 | [5] -0.007 | rosiglitazone 0.017 | [6] -0.119 | [7] -0.041 | saracatinib 0.013 | sotrastaurin -0.061 | alvocidib -0.086 | Tubastatin A 0.15 | [8] 0.112 | defactinib -0.022 | rucaparib 0.005 | [9] 0.027 | encorafenib 0.004 | [10] 0

FAM117A (UniProt Q9C073)
UniProt Q9C073, sequence (Q9C073 whole entry, looked up): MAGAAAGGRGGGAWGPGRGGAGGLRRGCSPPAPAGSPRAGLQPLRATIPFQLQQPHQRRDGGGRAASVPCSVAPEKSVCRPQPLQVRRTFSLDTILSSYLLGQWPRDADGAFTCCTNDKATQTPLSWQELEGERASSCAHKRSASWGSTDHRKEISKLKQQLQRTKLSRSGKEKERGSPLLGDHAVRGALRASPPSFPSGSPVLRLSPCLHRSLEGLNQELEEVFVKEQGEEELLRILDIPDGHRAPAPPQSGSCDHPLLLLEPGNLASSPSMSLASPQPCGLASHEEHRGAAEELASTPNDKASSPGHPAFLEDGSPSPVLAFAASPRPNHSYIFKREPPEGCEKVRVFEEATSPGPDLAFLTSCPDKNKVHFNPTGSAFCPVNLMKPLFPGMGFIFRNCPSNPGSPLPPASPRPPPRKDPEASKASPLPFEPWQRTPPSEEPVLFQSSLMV
active: [8] -0.268
inactive: [1] 0.001 | volasertib 0.129 | [2] 0.071 | epoxomicin 0.091 | [3] 0.006 | [4] -0.025 | [5] 0.028 | rosiglitazone 0.015 | [6] -0.008 | [7] -0.182 | saracatinib -0.019 | sotrastaurin 0.009 | alvocidib -0.077 | Tubastatin A 0.058 | defactinib -0.141 | rucaparib -0.079 | [9] 0.083 | encorafenib -0.023 | [10] 0.009

DCUN1D1 (UniProt Q96GG9)
UniProt Q96GG9, sequence (Q96GG9 whole entry, looked up): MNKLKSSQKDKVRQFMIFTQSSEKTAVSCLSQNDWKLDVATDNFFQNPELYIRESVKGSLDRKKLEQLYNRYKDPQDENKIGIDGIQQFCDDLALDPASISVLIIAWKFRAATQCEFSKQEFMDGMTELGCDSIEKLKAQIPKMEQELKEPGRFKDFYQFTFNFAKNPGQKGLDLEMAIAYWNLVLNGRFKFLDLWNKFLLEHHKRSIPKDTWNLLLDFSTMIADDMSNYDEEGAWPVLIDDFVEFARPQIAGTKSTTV
active: volasertib -0.276
inactive: [1] -0.1 | [2] 0.018 | epoxomicin 0.048 | [3] -0.006 | [4] -0.061 | [5] 0.03 | rosiglitazone 0.013 | [6] -0.056 | [7] -0.178 | saracatinib 0.032 | sotrastaurin -0.001 | alvocidib -0.067 | Tubastatin A -0.009 | [8] 0.007 | defactinib -0.033 | rucaparib -0.026 | [9] -0.02 | encorafenib 0.014 | [10] -0.011

EED, A0A5F9ZI63
inactive: [1] -0.052 | volasertib -0.055 | [2] -0.159 | epoxomicin -0.032 | [3] -0.001 | [4] 0.068 | [5] -0.099 | rosiglitazone 0.054 | [6] 0.045 | [7] 0.209 | saracatinib 0.008 | sotrastaurin -0.065 | alvocidib 0.037 | Tubastatin A -0.041 | [8] -0.057 | defactinib -0.04 | rucaparib 0.125 | [9] -0.052 | encorafenib 0.025 | [10] -0.05

DBN1 isoform 3 (UniProt Q16643)
inactive: [1] 0.026 | volasertib -0.189 | [2] 0.089 | epoxomicin -0.014 | [3] 0.017 | [4] 0.087 | [5] -0.047 | rosiglitazone -0.021 | [6] 0.05 | [7] -0.011 | saracatinib 0.121 | sotrastaurin 0.001 | alvocidib -0.044 | Tubastatin A -0.094 | [8] -0.042 | defactinib -0.06 | rucaparib 0.041 | [9] -0.011 | encorafenib 0.097 | [10] -0.033

FAM114A2 (UniProt Q9NRY5)
UniProt Q9NRY5, sequence (Q9NRY5 whole entry, looked up): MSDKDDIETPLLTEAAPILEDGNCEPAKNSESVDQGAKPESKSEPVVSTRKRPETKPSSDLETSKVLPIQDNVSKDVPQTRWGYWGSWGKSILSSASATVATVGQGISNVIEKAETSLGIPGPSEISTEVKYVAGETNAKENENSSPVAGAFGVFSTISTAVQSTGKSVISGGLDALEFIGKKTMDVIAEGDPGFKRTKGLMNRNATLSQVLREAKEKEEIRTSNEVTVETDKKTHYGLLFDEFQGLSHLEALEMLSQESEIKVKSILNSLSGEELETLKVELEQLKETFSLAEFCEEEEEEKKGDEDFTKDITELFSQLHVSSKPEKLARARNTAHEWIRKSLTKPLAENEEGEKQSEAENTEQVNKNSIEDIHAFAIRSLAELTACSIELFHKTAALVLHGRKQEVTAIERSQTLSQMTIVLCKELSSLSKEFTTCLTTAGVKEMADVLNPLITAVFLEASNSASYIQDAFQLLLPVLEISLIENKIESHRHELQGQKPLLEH
active: [7] -0.29
inactive: [1] -0.094 | volasertib -0.136 | [2] 0.046 | epoxomicin 0.052 | [3] -0.001 | [4] -0.059 | [5] 0.02 | rosiglitazone 0.049 | [6] -0.013 | saracatinib 0.005 | sotrastaurin -0.048 | alvocidib -0.078 | Tubastatin A -0.019 | [8] -0.001 | defactinib -0.04 | rucaparib -0.022 | [9] -0.054 | encorafenib 0.008 | [10] 0.025

FAM83D (UniProt Q9H4H8)
inactive: [1] -0.097 | volasertib -0.139 | [2] 0 | epoxomicin -0.082 | [3] -0.074 | [4] -0.115 | [5] 0.085 | rosiglitazone 0.081 | [6] 0.006 | [7] 0.042 | saracatinib -0.014 | sotrastaurin -0.055 | alvocidib -0.088 | Tubastatin A -0.002 | [8] -0.004 | defactinib -0.074 | rucaparib 0.078 | [9] 0.03 | encorafenib 0.071 | [10] -0.023

CTSH (UniProt P09668)
UniProt P09668, sequence (P09668 whole entry, looked up): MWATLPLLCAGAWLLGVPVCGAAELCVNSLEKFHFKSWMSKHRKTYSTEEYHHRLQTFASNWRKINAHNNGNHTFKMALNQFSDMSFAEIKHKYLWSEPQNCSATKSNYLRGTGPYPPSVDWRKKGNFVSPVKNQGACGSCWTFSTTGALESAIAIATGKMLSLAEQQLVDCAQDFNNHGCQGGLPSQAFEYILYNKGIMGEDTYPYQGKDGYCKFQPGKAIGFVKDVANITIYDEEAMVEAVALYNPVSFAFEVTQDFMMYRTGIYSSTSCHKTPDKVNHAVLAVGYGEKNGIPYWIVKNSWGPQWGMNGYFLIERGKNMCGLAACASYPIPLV
inactive: [1] -0.087 | volasertib -0.06 | [2] 0.008 | epoxomicin -0.022 | [3] 0.03 | [4] 0.057 | [5] 0.001 | rosiglitazone 0.004 | [6] -0.008 | saracatinib 0.101 | sotrastaurin 0.044 | alvocidib 0.038 | Tubastatin A 0.017 | [8] -0.002 | defactinib 0.018 | rucaparib -0.121 | [9] -0.03 | encorafenib 0.018 | [10] 0.02
active: [7] -0.295

FAF2 (UniProt Q96CS3)
UniProt Q96CS3, sequence (Q96CS3 whole entry, looked up): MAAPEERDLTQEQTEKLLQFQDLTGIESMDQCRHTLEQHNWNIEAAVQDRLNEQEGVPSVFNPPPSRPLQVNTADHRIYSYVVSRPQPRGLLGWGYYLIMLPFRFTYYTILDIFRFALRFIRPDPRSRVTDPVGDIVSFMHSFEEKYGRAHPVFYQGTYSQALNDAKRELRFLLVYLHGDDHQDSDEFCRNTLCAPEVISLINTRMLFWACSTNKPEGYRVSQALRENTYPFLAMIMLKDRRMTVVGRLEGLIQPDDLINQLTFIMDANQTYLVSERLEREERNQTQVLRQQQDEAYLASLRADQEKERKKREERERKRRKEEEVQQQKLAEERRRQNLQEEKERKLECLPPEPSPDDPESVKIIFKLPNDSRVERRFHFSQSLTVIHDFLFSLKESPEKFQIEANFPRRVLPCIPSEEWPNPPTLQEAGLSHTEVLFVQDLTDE
inactive: [1] -0.095 | [2] 0.002 | epoxomicin -0.046 | [3] 0.006 | [4] 0.018 | [5] 0.037 | rosiglitazone 0.029 | [6] 0.016 | [7] -0.069 | saracatinib -0.084 | sotrastaurin -0.048 | alvocidib -0.053 | Tubastatin A -0.008 | [8] 0.021 | defactinib -0.011 | rucaparib 0.015 | [9] 0.021 | encorafenib 0.036 | [10] 0
active: volasertib -0.322

FAAP100 (UniProt Q0VG06)
UniProt Q0VG06, sequence (Q0VG06 whole entry, looked up): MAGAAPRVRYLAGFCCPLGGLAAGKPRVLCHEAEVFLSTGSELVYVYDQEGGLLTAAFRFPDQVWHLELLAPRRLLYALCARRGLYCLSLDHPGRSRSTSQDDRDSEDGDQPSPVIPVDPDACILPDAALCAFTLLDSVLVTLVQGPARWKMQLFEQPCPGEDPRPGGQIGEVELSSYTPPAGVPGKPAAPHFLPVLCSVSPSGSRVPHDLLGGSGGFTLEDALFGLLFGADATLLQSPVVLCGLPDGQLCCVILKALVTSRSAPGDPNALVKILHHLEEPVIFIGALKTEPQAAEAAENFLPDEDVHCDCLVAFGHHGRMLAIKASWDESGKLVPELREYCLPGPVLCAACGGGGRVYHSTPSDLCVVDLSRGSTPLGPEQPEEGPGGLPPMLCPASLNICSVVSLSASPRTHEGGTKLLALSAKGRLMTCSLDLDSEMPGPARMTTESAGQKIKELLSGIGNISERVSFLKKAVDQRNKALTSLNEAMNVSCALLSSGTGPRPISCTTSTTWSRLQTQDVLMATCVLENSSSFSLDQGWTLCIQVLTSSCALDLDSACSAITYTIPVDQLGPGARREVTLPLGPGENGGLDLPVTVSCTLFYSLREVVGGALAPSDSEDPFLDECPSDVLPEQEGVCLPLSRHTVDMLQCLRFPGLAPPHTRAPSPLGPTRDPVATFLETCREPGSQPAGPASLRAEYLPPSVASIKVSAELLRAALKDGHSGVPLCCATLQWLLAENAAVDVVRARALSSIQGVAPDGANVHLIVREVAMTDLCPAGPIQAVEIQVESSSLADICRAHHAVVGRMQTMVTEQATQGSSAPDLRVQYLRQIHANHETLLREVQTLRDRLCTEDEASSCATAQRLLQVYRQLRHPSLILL
inactive: [1] -0.01 | volasertib 0.149 | [2] -0.02 | epoxomicin 0.139 | [3] -0.05 | [4] -0.093 | [5] 0.061 | rosiglitazone 0.006 | [6] -0.02 | [7] 0.124 | saracatinib 0.044 | sotrastaurin -0.014 | alvocidib -0.035 | Tubastatin A 0.028 | [8] -0.178 | defactinib -0.044 | rucaparib 0.009 | [9] -0.067 | encorafenib -0.04 | [10] -0.097

DNAJB12 (UniProt Q9NXW2)
UniProt Q9NXW2, sequence (Q9NXW2 whole entry, looked up): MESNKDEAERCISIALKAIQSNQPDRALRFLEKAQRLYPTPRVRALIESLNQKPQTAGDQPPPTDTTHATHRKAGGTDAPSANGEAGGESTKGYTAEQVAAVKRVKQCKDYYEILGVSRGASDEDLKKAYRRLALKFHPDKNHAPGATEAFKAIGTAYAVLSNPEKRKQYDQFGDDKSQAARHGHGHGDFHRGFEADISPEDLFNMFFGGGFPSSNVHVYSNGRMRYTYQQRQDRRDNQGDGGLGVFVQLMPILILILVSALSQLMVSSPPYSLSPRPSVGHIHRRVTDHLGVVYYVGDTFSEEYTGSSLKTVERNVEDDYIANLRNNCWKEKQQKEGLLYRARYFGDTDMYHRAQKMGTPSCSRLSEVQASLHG
inactive: [1] -0.045 | volasertib -0.123 | [2] -0.033 | epoxomicin -0.003 | [3] -0.096 | [4] 0.024 | [5] 0.022 | rosiglitazone 0.023 | [6] 0.068 | [7] -0.081 | saracatinib 0.022 | sotrastaurin 0.068 | alvocidib -0.006 | Tubastatin A -0.006 | [8] 0.024 | defactinib -0.03 | rucaparib 0.079 | [9] -0.011 | encorafenib -0.018 | [10] -0.021

CYFIP1 (UniProt Q7L576)
active: volasertib -0.233
inactive: [1] -0.011 | [2] 0.046 | epoxomicin 0.02 | [3] -0.008 | [4] 0.011 | [5] 0.024 | rosiglitazone 0.045 | [6] 0.001 | [7] -0.034 | saracatinib -0.023 | sotrastaurin -0.026 | alvocidib -0.038 | Tubastatin A 0.006 | [8] -0.001 | defactinib -0.049 | rucaparib 0.025 | [9] 0 | encorafenib -0.005 | [10] -0.013

ESYT1 isoform 2 (UniProt Q9BSJ8)
inactive: [1] 0.007 | volasertib -0.37 | [2] 0.099 | epoxomicin 0.026 | [3] -0.09 | [4] 0 | [5] 0.033 | rosiglitazone 0.045 | [6] 0.063 | [7] 0.115 | saracatinib -0.148 | sotrastaurin -0.208 | alvocidib -0.05 | Tubastatin A 0.031 | [8] -0.034 | defactinib -0.043 | rucaparib 0.154 | [9] 0.099 | encorafenib 0.175 | [10] -0.099

EEF1AKNMT (UniProt Q8N6R0)
UniProt Q8N6R0, sequence (Q8N6R0 whole entry, looked up): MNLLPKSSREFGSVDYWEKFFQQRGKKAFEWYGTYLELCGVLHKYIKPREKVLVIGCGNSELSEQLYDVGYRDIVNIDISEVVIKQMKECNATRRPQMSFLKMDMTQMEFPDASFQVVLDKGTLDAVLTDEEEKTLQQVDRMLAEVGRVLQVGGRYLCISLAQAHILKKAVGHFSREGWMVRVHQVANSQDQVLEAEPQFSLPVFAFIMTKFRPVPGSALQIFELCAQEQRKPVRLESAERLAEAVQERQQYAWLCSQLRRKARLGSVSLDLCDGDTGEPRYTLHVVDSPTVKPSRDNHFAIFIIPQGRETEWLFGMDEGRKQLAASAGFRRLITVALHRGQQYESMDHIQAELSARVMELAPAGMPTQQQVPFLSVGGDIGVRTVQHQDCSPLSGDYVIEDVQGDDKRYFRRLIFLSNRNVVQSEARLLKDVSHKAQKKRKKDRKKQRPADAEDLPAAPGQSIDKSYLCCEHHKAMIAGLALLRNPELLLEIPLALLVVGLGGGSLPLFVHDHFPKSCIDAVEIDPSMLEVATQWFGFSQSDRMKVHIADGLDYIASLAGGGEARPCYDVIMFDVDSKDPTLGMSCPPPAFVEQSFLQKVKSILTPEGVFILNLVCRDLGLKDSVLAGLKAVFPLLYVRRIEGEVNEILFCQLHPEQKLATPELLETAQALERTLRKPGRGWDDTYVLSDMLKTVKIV
active: volasertib -0.564
inactive: [1] -0.082 | [2] 0.111 | epoxomicin 0.012 | [3] -0.038 | [4] 0.134 | [5] 0.092 | rosiglitazone 0.022 | [6] 0.075 | [7] -0.095 | saracatinib -0.063 | sotrastaurin -0.174 | alvocidib -0.039 | Tubastatin A -0.004 | [8] 0.063 | defactinib -0.068 | rucaparib 0.115 | [9] 0.059 | encorafenib 0.095 | [10] -0.182
